Compound activity (PubChem BioAssay)
Hits are enriched below; roughly 6.7% of the tested compounds scored in any of these assays.
KB-V1 MDR tox: kills drug-selected multidrug resistant KB-V1 cells; AID 1347076; Potency, µM (series often up to 46.1 µM), most hits filed as cytotoxic; KB-V1 MDR cells viability, CellTiter-Glo, 72 h; 400,000 compounds, 3.4% hits; further: nearly all actives have a fitted effect of over 60% in size
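Readout: CellTiter-Glo luminescence, 10 min after addition. Cells: KB-V1 MDR subline, 72 h at 37 degrees C with compound. Analysis: corrected, normalized data fitted to concentration-effect curves.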
KB-3-1 tox: kills parental KB-3-1 adenocarcinoma cells | KB-3-1 viability, CellTiter-Glo ATP luminescence, 72 h | Potency, µM (top dose mostly 46.1 µM), most hits filed as cytotoxic | 400,000 compounds, 1.4% hits; further: nearly all actives have a fitted effect of over 60% in size
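Parental KB-3-1 viability, qHTS format: 72 h compound exposure, 37 °C; CellTiter-Glo; media-only wells and DMSO plates as controls; concentration-effect fits on corrected data.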
SW480 rerep: induces DNA re-replication in SW480 colon adenocarcinoma cells | SW480 DNA re-replication, Hoechst DNA content imaging, 48 h | AID 624297 | Potency, µM (highest dose often 46.1 µM), actives largely listed as activators | 340,000 compounds, 1.8% hits; further: nearly all actives have a fitted effect of over 55% in size
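Treated cells incubate 48 hr (37 C, 5% CO2), are stained 40 min with Hoechst, and nuclear fluorescence is enumerated; a rise in nuclei with high DNA signal marks re-replication.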
PINK1 modulator: modulators of PINK1 expression; PINK1 immunofluorescence, high-content cytometry, 24 h; Potency, µM (series often up to 76.6 µM), hits mostly activators; 410,000 compounds, 0.2% hits; active means well fitted activation curve with a large enough effect; inconclusive means small, poorly fitted or top-dose-only effect; cell line not stated here; further: nearly all actives have a fitted effect of over 65% in size
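A stable cell line was treated with compounds at 5 concentrations for 24 hours, with CCCP as control. PINK1 levels and mitochondrial localization were measured by immunofluorescence with mitochondrial, cell and nuclear markers after fixation, read by laser-scanning cytometry.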
MCF10A rerep: DNA re-replication induction in MCF 10a cells; MCF 10A DNA re-replication, Hoechst nuclear intensity, 48 h; Potency, µM (top dose mostly 46.1 µM), actives largely listed as activators; 350,000 compounds, 2.9% hits; AID 624296; further: nearly all actives have a fitted effect of over 50% in size
Numbers stand for hits; i = inactive; ? = inconclusive; nt = no result shown. Unless noted, the call rests on the fitted dose curve; in most records, active means well fitted curve in the direction sought with a large enough effect; inconclusive means small, poorly fitted or top-dose-only effect, or another doubt; inactive means no such curve, though single readings can be large; an effect the other way counts as inactive or inconclusive.

SMILES	KB-V1 MDR tox	KB-3-1 tox	SW480 rerep	PINK1 modulator	MCF10A rerep
O=C(C(=O)c1cccnc1)c1cccnc1	i	i	i	i	i
CCCSc1nnc(NC(=O)Nc2ccccc2)s1	20.6µM	?	?	44.7µM	?
C[C@H](NC(=O)c1[nH]cnc1C(=O)Nc1ccccc1F)c1ccccc1	18µM	?	nt	i	nt
COc1ccc(OC)c(/C=C2\SC(=S)N(Cc3cccnc3)C2=O)c1	14.6µM	?	16.4µM	i	6.51µM
Clc1cccc(Nc2nc(N3CCOCC3)nc(N3CCOCC3)n2)c1	i	i	i	i	i
CN(C)S(=O)(=O)c1ccc(N2CCCC2)c(C(=O)Nc2ccc(F)cc2F)c1	i	i	i	i	i
COc1ccc(C(=O)/C=C2/C(=O)Nc3ccccc32)cc1	i	?	?	i	9.2µM
CCOC(=O)C1CCN(c2c(-c3ccccc3)c3cc(Cl)ccc3[nH]c2=O)CC1	i	i	?	i	i
COc1cc(C(=O)NCc2ccc3[nH]c(C)cc3c2)cc(OC)c1OC	i	i	i	i	?
COc1ccc(Cc2noc(-c3ccc(OC)c(OC)c3)n2)cc1OC	11.6µM	i	?	i	?
O=C(CSc1nnc(-c2ccco2)n1Cc1ccccc1)NCc1ccccc1	i	i	i	i	i
Cc1cc2c(cc1C)CSC(c1c(O)ccc3ccccc13)SC2	i	?	i	i	18µM
Cc1ccc(OCc2cc(C(=O)N(C)CCc3nc4ccccc4[nH]3)no2)cc1C	i	i	?	i	21µM
Cn1c(CN2CCCCC2)nc2cc(NC(=O)c3ccccc3)ccc21	8.2µM	i	i	i	i
COc1ccc(N2CCN(S(=O)(=O)c3ccc4c(c3)CC(C)N4C(C)=O)CC2)cc1 (configuration not stated)	nt	nt	nt	i	nt
CC(=O)N1C[C@H]2CON(C)[C@H]2C[C@H]1c1ccccc1	i	i	nt	i	nt
COc1ccc(C2c3ccc4ccccc4c3Oc3ncn(CCO)c(=N)c32)cc1 (configuration not stated)	i	i	?	i	?
COc1ccccc1CN1COc2ccc3c(C)cc(=O)oc3c2C1	?	i	nt	i	nt
Cc1oc(-c2ccc(C(=O)Nc3ccc(F)cc3)cc2)nc1COc1ccccc1	i	i	nt	i	nt
Cc1ccc(OCC(=O)Nc2ccc3c(c2)nc(CCNC(=O)c2ccco2)n3C)cc1	i	i	nt	?	nt
COc1cnc(-c2ccccn2)nc1Sc1cccc(Cl)c1	?	i	12µM	i	21µM
CCOc1ccc(NS(=O)(=O)c2ccc(-c3cc(C)no3)s2)cc1	i	i	nt	i	nt
CCCCOc1ccc(Br)cc1/C(C)=N/NC1=NCCN1	5.8µM	4.11µM	?	i	10.3µM
Cc1[nH]c2c(F)cccc2c1CC(=O)NCCN1Cc2ccccc2OC(C)C1 (configuration not stated)	nt	nt	nt	i	nt
CCCc1nc(Nc2nc3ccccc3o2)nc(C)c1C(=O)OCC	3.7µM	i	i	i	i
SMILES	KB-V1 MDR tox	KB-3-1 tox	SW480 rerep	PINK1 modulator	MCF10A rerep
O=[N+]([O-])c1ccc(N/N=C/c2cccc(O)c2)cc1	i	i	?	i	18µM
CC(=O)C1=C(C)NC(SCC(N)=O)=C(C#N)C1c1cccnc1 (configuration not stated)	i	i	i	i	21µM
COc1ccc(-c2cc(=O)oc3cc(OC(=O)C4CCCCC4)c(Cl)cc23)cc1	i	i	11.6µM	i	11.6µM
CSc1ccccc1OCc1cc(C(=O)N2CCN(C3CCCC3)C(=O)C2)no1	14.6µM	i	i	i	i
C=Cc1ccc(Cn2c(C)c(C(=O)NCc3cccc(C)c3)sc2=O)cc1	?	i	nt	i	nt
Cc1ccc(S(=O)(=O)N2c3ccccc3OCC2c2ccccc2)cc1 (configuration not stated)	?	?	?	i	16.4µM
CNc1nc2c(c(=O)n(C)c(=O)n2C)n1CCCc1ccccc1	8.2µM	?	i	i	i
Cc1cccc(N2CCN(C(=O)c3ccc(S(=O)(=O)N(C)c4ccccc4)cc3)CC2)c1C	23µM	?	10µM	i	5.2µM
O=C(NNC(=O)c1cccc2ccccc12)c1ccccc1O	i	?	7.3µM	i	i
CCC1CCCCN1S(=O)(=O)c1ccc(C(=O)Nc2sc3c(c2C(=O)NC)CCC3)cc1 (configuration not stated)	i	i	nt	i	nt
O=C1OCCN1C(=O)[C@H]1[C@H](c2ccc([N+](=O)[O-])cc2)C(c2ccccc2)=NN1c1ccc(Br)cc1	i	i	i	i	i
CC1(C)c2ccccc2C(=O)c2ccccc21	i	i	i	i	i
CCc1nc(Nc2ccncc2)c2oc3ccccc3c2n1	i	8.2µM	18.4µM	i	?
Cc1ccc(NC(=O)CCC(=O)NNC(=S)Nc2ccccc2)c(C)c1	i	i	i	i	i
c1ccc(-c2nnc3sc(-c4cc5ccccc5o4)nn23)cc1	i	i	?	?	18.4µM
O=C(NCC1CCCO1)C1c2ccccc2C(=O)N1C1CCCCCCC1 (configuration not stated)	7.3µM	i	i	i	i
C=CCOc1ccc(C(=O)/C=C2/C(=O)Nc3ccccc32)cc1	i	i	?	i	?
Cc1ccc(NC(=O)c2ccco2)c(NC(=O)c2ccccc2)c1	i	i	i	i	i
Cc1cc(C)c2cc(CN(CC3CCCO3)S(=O)(=O)c3ccc4c(c3)OCCO4)c(=O)[nH]c2c1 (configuration not stated)	16.4µM	i	i	nt	i
CC(C)(C)c1cc(C(=O)Nc2ccc(F)cc2)n(Cc2ccc(F)cc2)n1	?	?	i	?	21µM
Cc1ccc(N(CC(=O)NC2CCCCC2C)S(=O)(=O)c2c(C)nn(C)c2C)cc1 (configuration not stated)	i	i	i	i	i
Cc1cc(C)cc(NC(=O)C2CCC(CNC(=O)[C@@H]3Cc4ccccc4CN3)CC2)c1 (some centres not stated)	i	i	18µM	i	?
CCC(c1nnnn1-c1ccc2c(c1)OCCO2)N1CCN(c2ncccc2C(F)(F)F)CC1 (configuration not stated)	?	?	nt	i	nt
N#Cc1c(N)[nH]c2ccc(Sc3ccccc3)cc12	3.3µM	2.3µM	4.1µM	i	0.92µM
O=C(N/N=C/C=C/c1ccccc1)c1n[nH]c2c1CCC2	1.03µM	1.3µM	2.06µM	i	1.46µM
O=C(NC1c2ccccc2-c2ccccc21)N1CCCCC1	16µM	?	i	i	i
